Screens deposited in PubChem by National Center for Advancing Translational Sciences (NCATS).
Hits are enriched below; roughly 0.97% of the tested compounds scored in any of these assays.
Epigenetic reg – derepresses silenced GFP reporter in murine cells. murine LDR cells, GFP reporter derepression, 30 h. Potency, µM (top dose mostly 53.9 µM), without a hit: at the highest dose GFP activation, most hits filed as activators. 280,000 compounds, 0.2% hits. AID 1865; further: potency means the concentration at half of the fitted maximal effect; % of control where 0% means no effect; nearly all actives have a fitted effect of over 60% in size
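GFP-positive cell count by laser-scanning cytometry (objects 20–120 um) after 30 h, 37 C compound exposure of murine LDR cells; reporter is CMV-GFP integrated at a silenced locus, inducible by HDAC or DNMT inhibitors.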
MmCpn inh – M. maripaludis TRiC chaperonin inhibition; purified Mm-Cpn ATPase, ADP Transcreener TR-FRET; Potency, µM (top dose mostly 76.9 µM), inactives show at the highest dose activity, negative = inhibition, usual class: inhibitors; 330,000 compounds, 0.031% hits; further: potency means the concentration at half of the fitted maximal effect; on the % scale 0 is the no-effect control and ±100 the full control effect; nearly all actives have a fitted effect of over 80% in size
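ATP (10 uM final) was added to archaeal chaperonin (25 nM final) after 10 min exposure to test compound at 37°C; after 30 min further incubation, ADP was detected by competitive TR-FRET.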
MBNL1-CUG inh – blocks human MBNL1 binding to CUG repeat RNA; TR-FRET MBNL1-His/biotin-(CUG)12 binding, 665/545 ratio; Potency, µM (top dose mostly 57.5 µM), for inactives: at the top dose activity change, negative = inhibition, most hits filed as inhibitors; 280,000 compounds, 0.036% hits; Q9NR56; active means well fitted inhibition curve with a large enough effect in the signal ratio, with a control signal flat, not every such curve was filed as active; inconclusive means small, poorly fitted or top-dose-only effect, or effect the other way, or a change in a side signal; inactive means no such curve, though single readings can be large or run the other way; the % refers to the signal ratio; further: potency means the concentration at half of the fitted maximal effect; on the % scale 0 is the no-effect control and ±100 the full control effect
Target sequence (Q9NR56 whole entry, looked up): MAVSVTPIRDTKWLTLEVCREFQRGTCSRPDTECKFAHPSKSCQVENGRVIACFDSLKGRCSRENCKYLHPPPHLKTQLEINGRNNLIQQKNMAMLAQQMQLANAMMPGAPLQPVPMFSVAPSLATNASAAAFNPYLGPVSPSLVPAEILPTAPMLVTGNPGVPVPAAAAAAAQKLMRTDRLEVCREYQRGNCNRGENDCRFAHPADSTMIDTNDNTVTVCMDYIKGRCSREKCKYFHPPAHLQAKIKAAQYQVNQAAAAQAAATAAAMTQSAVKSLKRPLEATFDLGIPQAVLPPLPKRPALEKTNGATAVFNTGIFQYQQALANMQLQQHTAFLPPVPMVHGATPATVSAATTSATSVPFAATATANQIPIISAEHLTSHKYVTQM
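Compounds (final 92 nM to 58 uM) are added to His-tagged MBNL1 and biotin-(CUG)12, then terbium anti-His antibody and streptavidin-XL665 (5 nM final). After 60 min at room temperature, the 665/545 nm ratio is read.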
uPA generation – blocks generation of uPA at the cell surface; cell surface uPA generation assay, qHTS; Potency, µM (doses to about 38.3 µM), inactives show top-dose activity change, negative = inhibition, hits mostly inhibitors; 330,000 compounds, 0.31% hits; AID 540303; active means well fitted inhibition curve with a large enough effect; inconclusive means small, poorly fitted or top-dose-only effect; inactive means no such curve, though single readings can be large or run the other way; tested in mouse RAW 264.7 cells; further: potency means the concentration at half of the fitted maximal effect; on the % scale 0 is the no-effect control and ±100 the full control effect; nearly all actives have a fitted effect of over 55% in size
CCT modulator – changes cytosolic chaperonin activity; purified chaperonin ATPase assay, HTRF ADP detection, 30 min; AID 651819; activity change, % (concentration not given with the values), hits read low; 360,000 compounds, 0.3% hits; in the data active means activity change below about -30%; further: on the % scale 0 is the no-effect control and ±100 the full control effect
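TRiC (40 or 20 nM final, by batch activity) in 30 mM Tris pH 7.4, 100 mM KCl, 5 mM MgCl2, 1 mM DTT was treated with compound at 76 uM single dose, then 10 uM ATP, 30 min at 37 °C. ADP was read by HTRF Transcreener.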
pAkt inh – inhibitors of Akt phosphorylation | activity change, % for hits at 50 µM | Neuro2A IGF-stimulated pAkt S473 HTRF, 20 min; hits give low values | 360,000 compounds, 0.32% hits; in the data active means activity change below about -80%; inconclusive means mostly about -51% to -80%; further: on the % scale 0 is the no-effect control and ±100 the full control effect
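Neuro2A cells (4,500/well, DMEM with 0.5% FBS) were treated with compound at a single 50 µM final concentration, stimulated with 6 nM IGF for 20 min at 37 °C, and lysed. Phospho-Akt Ser473 was read by HTRF as 665/615 ratio ×10^4.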
* = called active by the depositor; i = inactive; ? = inconclusive; . = no result given; [ ] = remark or other dose. Unless noted, the call rests on the fitted dose curve; in most records, active means well fitted curve in the direction sought with a large enough effect; inconclusive means small, poorly fitted or top-dose-only effect, or another doubt; inactive means no such curve, though single readings can be large; an effect the other way counts as inactive or inconclusive.

SMILES	Epigenetic reg	MmCpn inh	MBNL1-CUG inh	uPA generation	CCT modulator	pAkt inh
N#C/C(=C/c1ccc(N2CCCCC2)o1)C(=O)Nc1ccc(Cl)cc1	0.63µM*	-1%	5%	.	-5	i
O=[N+]([O-])c1nn(-c2ccc(Cl)cc2)n(O)c1=NCc1ccncc1	-5%	1%	?	13µM*	-2	i
Cc1cccc2c1OCC/C2=N\NC(=O)COc1ccccc1	3%	1%	-6%	.	-32*	i
CCN(Cc1ccccc1)S(=O)(=O)c1ccc(C(=O)Nc2nnc(C3CC3)o2)cc1	0%	1%	-2%	3.5µM*	-1	i
O=[N+]([O-])c1ccc(Sc2cccc3cccnc23)c([N+](=O)[O-])c1	?	1%	?	10µM*	-1	i
COc1ccc(Cl)cc1NC(=O)Nc1ccccc1C(N)=O	0%	-2%	4%	3.2µM*	-1	i
Cc1ccc(N2CN(S(=O)(=O)c3cccc([N+](=O)[O-])c3)c3nc4ccccc4nc32)cc1	.	1%	-7%	7%	2	i
COc1cccc(NC(=O)CSc2ncc3c(n2)-c2ccc(Cl)cc2N(C)S3(=O)=O)c1	1%	.	.	.	.	.
COc1ccc2[nH]c(-c3ccc(F)cc3F)cc(=O)c2c1	0%	.	.	.	.	.
O=C(COc1ccc(Br)cc1Br)NC(=S)N1CCCc2ccccc21	0%	-2%	-1%	7%	-5	-92%*
CC(C)(c1ccccc1)c1ccc(OCC2CO2)cc1 (stereo not given)	.	-2%	-6%	3%	-30*	i
Oc1ccc(/C=C/c2ccc3ccccc3n2)cc1	0%	-18%	20%	?	-1	i
CCC(C)(C)c1ccc(OCCCC[n+]2cccc(C)c2C)c(C(C)(C)CC)c1	1%	0%	.	8.9µM*	2	i
COc1cccc(N2CCN(C(=O)CCc3nnc4ccc(N5CCCC5)nn34)CC2)c1	.	-9%	9%	-7%	-42*	i
O=C(O)CCCNc1cc(N2CCN(C(=O)c3ccco3)CC2)c2noc3c2c1C(=O)c1ccccc1-3	.	35µM*	?	-3%	0	i
COc1ccccc1NS(=O)(=O)c1cc(C(=O)N2CCN(C/C=C/c3ccccc3)CC2)ccc1C	.	1%	0%	4µM*	0	i
CCCCCC(=O)O[C@H](CC(=O)O)C[N+](C)(C)C	-2%	.	.	.	.	.
Cc1cc(/C=C2\NC(=S)NC2=O)c(C)n1-c1cccnc1	2%	-1%	.	-8%	-83*	i
Cn1c(=O)c2c(ncn2CC(=O)Nc2nc3ccc(F)cc3s2)n(C)c1=O	1%	-2%	1%	-2%	0	-122%*
O=c1cc(-c2cccc(F)c2)[nH]c2ccccc12	-2%[96.6 µM]	1%	31%	?	2	i
Nc1nc(N)c2cc(Sc3ccc4ccccc4c3)ccc2n1	1%	2%	29%	2µM*	2	i
C=CCc1ccccc1OCC(=O)NNC(=S)NCc1ccccc1	.	3%	-3%	-6%	-34*	i
COc1ccc(-c2nc(SCCOc3cc(C)ccc3C(C)C)n3[nH]c(=O)cc3n2)cc1	7%	.	.	.	.	.
COc1ccc(NC(=O)Cn2nnc(-c3ccccc3NC(=O)C3CC3)n2)cc1	-2%	-1%	7%	13%	-7	i
C/C(CCC(=O)OC[C@@H]1O[C@H](C#Cc2ccccc2)C=C[C@@H]1Oc1ccc(C)cc1)=N/O[C@@H](C)c1cn([C@H](CO)Cc2ccccc2)nn1	1%[10.1 µM]	.	.	.	.	.
SMILES	Epigenetic reg	MmCpn inh	MBNL1-CUG inh	uPA generation	CCT modulator	pAkt inh
O=C(NCc1nc2ccccc2[nH]1)C1=C[C@H](c2ccc(Br)cc2)C[C@H](OCc2ccc(CO)cc2)O1	3%	.	7%	-10%	-49*	i
N=c1c(C(=O)NCc2ccco2)cc2c(=O)n3ccccc3nc2n1Cc1ccccc1	0%	-1%	?	3%	-2	i
O=C1N/C(=C/c2cccn2-c2ccccc2)C(=O)N1Cc1ccc(F)cc1	7.1µM*	-1%	10%	-5%	-2	i
COC(=O)CSc1nnc(CNS(=O)(=O)c2ccc(Cl)cc2)n1C	1%	1%	-1%	2%	-1	i
CC1(C(=O)N/N=C/c2ccccc2)CC1(Cl)Cl (stereo not given)	.	-3%	1%	3%	0	i
Oc1ccc(Cl)cc1C=Nc1ccccc1Br	-3%	-1%	?	-3%	-2	i
Cc1c(Cl)cccc1NC(=O)Cn1cc(C(F)(F)F)cc(Cl)c1=O	2%	0%	1%	3%	0	i
COc1ccc(NC(=O)CCCCn2c(=O)[nH]c3ccccc3c2=O)cc1	0%	-5%	9%	-3%	0	i
CCC(=O)c1ccc(OCC(O)CN2CCN(C(c3ccccc3)c3ccccc3)CC2)cc1 (stereo not given)	1%	0%	1%	.	-2	i
N=c1ccn2c(n1)O[C@@H]1[C@H](O)[C@H](CO)O[C@@H]12	8%	.	.	.	.	.
CCc1n[nH]c(=S)n1/N=C/c1ccc2c(c1)OCO2	0%	1%	4%	.	-2	i
O=C(CSc1nnc(-c2ccccc2)c(-c2ccccc2)n1)NCc1ccco1	0%	-3%	?	-9%	0	i
CCNC(=O)COC(=O)c1cc(=O)[nH]c2ccccc12	0%	-1%	11%	.	-35*	i
N#Cc1ccc(COc2cccc3cccnc23)cc1	.	0%	21%	-1%	-1	i
COc1cccc(C(=O)Nc2c(C)n[nH]c2C)c1	2%	-1%	-10%	1%	-75*	i
NC(=O)Cn1c(O)c(N=NC(=O)CNC(=O)/C=C/c2ccccc2)c2ccccc21	.	1%	?	10%	-73*	i
COc1ccccc1CNC(=O)C(C)c1ccc([N+](=O)[O-])cc1 (stereo not given)	3%	0%	18%	-1%	-1	i
CCN(CC)c1ccc2cc(-c3nc(-c4cc(OC)c(OC)c(OC)c4)no3)c(=O)oc2c1	13µM*	.	.	.	.	.
FC(F)(F)c1ccccc1NC(=S)N1CCCC1	0%	-1%	-4%	-5%	-38*	i
O=C(c1ccc([N+](=O)[O-])o1)N1CCc2ccccc2C1	-2%	0%	?	7.1µM*	0	i
O=C(NCc1ccccc1)c1ccc2c(c1)CCN2S(=O)(=O)c1ccc(Cl)cc1	15%	.	.	.	.	.
